RORg inh – qHTS for inhibitors of ROR gamma transcriptional activity; 310,000 tested, 5.4% active; Potency, µM (doses to about 53.6 µM), without a hit: top-dose activity change, negative = inhibition, most hits filed as inhibitors; Drosophila S2 Gal4-RORgamma UAS-luciferase reporter, 20 h; Nuclear receptor ROR-gamma (Mus musculus), P51450; note: % is set by controls: 0 for no effect and ±100 for the full control effect; nearly all actives have a fitted effect of over 60% in size
Target sequence (P51450 whole entry, looked up, the tested form may be a part): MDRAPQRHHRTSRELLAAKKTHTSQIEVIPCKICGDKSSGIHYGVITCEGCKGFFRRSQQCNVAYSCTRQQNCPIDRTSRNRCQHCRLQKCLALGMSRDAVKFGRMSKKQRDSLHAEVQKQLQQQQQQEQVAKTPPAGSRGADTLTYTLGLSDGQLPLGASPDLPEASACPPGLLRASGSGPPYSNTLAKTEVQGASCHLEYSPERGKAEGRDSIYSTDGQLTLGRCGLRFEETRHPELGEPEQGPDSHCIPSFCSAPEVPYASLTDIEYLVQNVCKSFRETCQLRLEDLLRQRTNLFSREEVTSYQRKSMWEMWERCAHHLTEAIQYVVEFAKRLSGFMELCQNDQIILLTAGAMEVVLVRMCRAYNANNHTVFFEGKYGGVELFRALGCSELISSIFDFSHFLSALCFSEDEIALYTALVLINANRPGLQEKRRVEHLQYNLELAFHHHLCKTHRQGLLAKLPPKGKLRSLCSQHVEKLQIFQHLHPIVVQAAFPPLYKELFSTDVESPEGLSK
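Luminescence from a UAS-regulated Photinus luciferase reporter in stably transfected Drosophila Schneider cells is measured; decreased signal marks ROR gamma inhibition. Fusion expression is induced by 700 uM copper sulfate for 20 hr.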
Sfp inh – qHTS Assay for Inhibitors of Bacillus subtilis Sfp phosphopantetheinyl transferase (PPTase). 4'-phosphopantetheinyl transferase ffp (Bacillus subtilis), Q9F4F7. Biochemical Sfp PPTase activity, qHTS. Potency, µM, inactives show largest response in the series, negative = inhibition, usual class: inhibitors. 310,000 tested, 3.5% active;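 note: the enzyme is Sfp with the accession as filed and its product quenches rhodamine fluorescence; 0% = enzyme reaction without inhibitor and -100% = no enzyme wells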
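With Hepes-Na pH 7.6 buffer containing 10 mM MgCl2, Sfp (15 nM) modified BHQ-2-YbbR (12.5 uM) using rhodamine-CoA (5 uM). Two reads 30 minutes apart at 525/598 nm yielded each well's rate.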
ClpP mod – qHTS Assay for Activators of ClpP. ATP-dependent Clp protease proteolytic subunit (Bacillus subtilis (strain 168)), P80244. purified B. subtilis ClpP, FRET peptide cleavage, 20 min. Potency, µM (titrated, usually from 57.5 µM), for inactives: top-dose activity change, negative = active. 340,000 tested, 1.9% active. AID 651965, 2013; active = well fitted falling curve with a large enough effect; inconclusive = small, poorly fitted or top-dose-only effect; inactive = no such curve, though single readings can be large or run the other way; note: the source files actives as falling curves though it sought activators and does not explain the sign; nearly all actives have a fitted effect of over 65% in size
Target sequence (P80244 whole entry, looked up): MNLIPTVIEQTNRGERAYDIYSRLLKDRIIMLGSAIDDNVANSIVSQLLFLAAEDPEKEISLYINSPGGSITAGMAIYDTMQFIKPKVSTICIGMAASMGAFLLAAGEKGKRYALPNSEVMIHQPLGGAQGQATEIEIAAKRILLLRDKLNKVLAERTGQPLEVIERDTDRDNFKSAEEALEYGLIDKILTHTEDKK
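ClpP 10 microg/mL final, pH 8 Tris/KCl buffer with BSA, glycerol, Tween-20; compound pinned in; FRET-FV substrate; RT 20 min; Ex320/Em430; ΔFRET vs ADEP 5.8 microM, DMSO, no enzyme.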
Epigenetic reg – Quantitative High-Throughput Screen for Regulators of Epigenetic Control; murine LDR cells, GFP reporter derepression, 30 h; Potency, µM (doses to about 53.9 µM), for inactives: top-dose GFP activation, most hits filed as activators; 280,000 tested, 0.2% active; AID 1865, 2009; note: % of control where 0% means no effect; nearly all actives have a fitted effect of over 60% in size
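Murine LDR cells bearing a silenced CMV-driven GFP reporter were exposed to compound for 30 h at 37 C. After PBS washes, GFP-positive cells (20-120 um objects) counted by laser-scanning microplate cytometry.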
PINK1 modulator – A Quantitative High throughput Screen to Identify Chemical Modulators of PINK1 Expression | PINK1 immunofluorescence, high-content cytometry, 24 h | Potency, µM (series often up to 76.6 µM), for the others: at the top dose activation (PINK1 increase), usual class: activators | 410,000 tested, 0.2% active | AID 624263, 2012; active = well fitted activation curve with a large enough effect; inconclusive = small, poorly fitted or top-dose-only effect; cell line not stated here; note: % of control where 0% means no effect; nearly all actives have a fitted effect of over 65% in size
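Measures PINK1 amount and localization on or inside mitochondria by immunofluorescence. Stable cells get compounds at 5 concentrations for 24 hours before fixation and staining; CCCP controls included.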
Gal4-VP16 FLuc – VP16 counterscreen qHTS for inhibitors of ROR gamma transcriptional activity. Drosophila S2 Gal4-VP16 UAS-luciferase, luminescence, 20 h. Potency, µM (titrated, usually from 53.6 µM), inactives show at the top dose activity, negative = inhibition, usual class: inhibitors. 310,000 tested, 3.5% active. AID 2546, 2010;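 note: Gal4-VP16 expression switched on by copper sulfate through the metallothionein promoter; % is set by controls: 0 for no effect and ±100 for the full control effect; nearly all actives have a fitted effect of over 50% in size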
* = called active by the depositor; ? = inconclusive; . = not tested or not shown; [ ] = remark or other dose. Most compounds without a hit are left out; they make up all but 8.1% or so of the library. Unless noted, calls come from the whole dose curve; as a rule, active = well fitted curve in the direction sought with a large enough effect; inconclusive = small, poorly fitted or top-dose-only effect, or another doubt; inactive = no such curve, though single readings can be large; an effect the other way counts as inactive or inconclusive. Potency is the fitted concentration of half-maximal effect.

SMILES	RORg inh	Sfp inh	ClpP mod	Epigenetic reg	PINK1 modulator	Gal4-VP16 FLuc
CCCN1CNc2c(c(=O)[nH]c(=S)n2CCCc2ccccc2)C1	.	.	-4%	.	0%	.
COc1ccc(/C=N/Nc2nc(N3CCCC3)nc(N3CCCC3)n2)c(OC)c1OC	7.9µM*	-8%	-1%	-1%	6%	-16%
O=C(NC1=NCCS1)c1ccc(Cl)c(Cl)c1	11µM*	1%	.	.	1%	?
CC(=O)Oc1cc(-c2coc3cc(OC(C)=O)c(OC(C)=O)c(OC(C)=O)c3c2=O)cc(OC(C)=O)c1OC(C)=O	-27%	-91%	.	-1%	.	-14%
CCC(=O)Nc1ccc(N2CCCCC2)cc1	?	-1%	-3%	3%	0%[38.3 µM]	5%
CN(C)CCCNC(=O)C(=O)NCC1OCCN1S(=O)(=O)c1cccs1 (stereo not drawn)	1%	79µM*	-2%	.	2%	-8%
BrC(=C\c1ccccc1)/C=N/Nc1nc2ccccc2[nH]1	3.2µM*	-65%	-18%	-4%	3%	5µM*
O=C(Nn1c(=O)[nH]c2ccsc2c1=O)c1ccccc1	-1%	1%	0%	0%	2%	2%
O=C(c1cc2ccccc2oc1=O)N1CCN(c2ccc(Cl)cc2)CC1	.	.	-2%	0%	1%	.
Cc1cccc(NC(=O)c2ccccc2NC(=O)C2CCCCC2)c1C	32%	28µM*	1%	8%	3%[38.3 µM]	1%
O=C(Nc1ccc(-c2ccco2)cc1)C1CCCN(Cc2ccc(CO)o2)C1 (stereo not drawn)	-9%	45µM*	-1%	.	2%	0%
CCCCOc1cccc(OCC(=O)Nc2nc3ccccc3[nH]2)c1	16µM*	25%	-7%	-1%	9%	?
Cc1nn(-c2ccccc2Cl)c(Cl)c1/C=N/Nc1nc2ccccc2s1	1µM*	10%	-4%	0%	1%	0.32µM*
CC1(C)Cc2c(c(-c3ccco3)nc3sc4c(NCCCO)ncnc4c23)CO1	-9%	7.9µM*	4%	4%	1%	-4%
CCCCN1C(=O)/C(=C(/C#N)C(=O)N2CCCC2)c2ccccc21	21%	-8%	-4%	-1%	-1%	2%
CN(Cc1ccccc1)S(=O)(=O)c1cc(Br)cc2c1N(C(=O)C1CC1)CC2	.	.	0%	0%	7%	.
c1ccc(C2Nc3cccc4cccc(c34)N2)cc1	?	28µM*	-5%	.	-4%	-21%
COc1ccc2nc(-c3ccc(N)cc3)[nH]c2c1	7.9µM*	-12%	116%	0%	-1%	10µM*
COC(=O)CCC(=O)Nc1sc(C)c(C)c1C(N)=O	-8%	14µM*	-1%	1%	-3%	1%
Cc1cc(C(=O)NCCCn2ccnc2)sc1-c1ccccc1	?	-4%	22µM*	-5%	9%[38.3 µM]	5%
O=c1[nH]c(Cc2cccs2)nc2scc(-c3ccc(Cl)cc3)c12	?	9%	.	1%	26%	-1%
CC(C)(C)C(=O)NCC12C=CC(O1)C1C(=O)N(c3ccccc3)C(=O)C12 (stereo not drawn)	?	-1%	-1%	-1%	?	?
COc1cc(-c2nc(C)cnc2C)cc2c1OCCN(C(=O)Cc1cc(OC)c(OC)c(OC)c1)C2	.	.	.	.	0%	.
COc1ccc(C2C(=O)N(C3CCCCC3)CC(=O)N2CCC2=CCCCC2)cc1 (stereo not drawn)	.	.	-3%	0%	2%	.
COc1cccc(-n2c(SCc3cccc(C)c3)nc3c([nH]c4ccccc43)c2=O)c1	.	.	-17%	10%	0%	.
SMILES	RORg inh	Sfp inh	ClpP mod	Epigenetic reg	PINK1 modulator	Gal4-VP16 FLuc
COc1ccc(NC(=O)CSc2nnc(NC(=O)NC3CCCCC3)s2)cc1OC	.	.	1%	6%	2%	.
COc1cc(/C=C/C(=O)O)cc(S(=O)(=O)NCCCO)c1OC	2%	24%	28µM*	5%	0%	-7%
COc1ccc(-c2cn3nc(N4CCC(C(=O)Nc5ccc(C)cc5)CC4)sc3n2)cc1	.	.	1%	0%	0%	.
COc1ccccc1CC(=O)Nc1ccc(O)cc1C(=O)O	-1%	16%	18µM*	-1%	-3%	-9%
COc1cccc(NC(=S)N2CCc3cc(OC)c(OC)cc3C2)c1	-44%	19%	.	1%	0%	-2%
Cc1ccc(NC(=O)c2nc[nH]c2C(=O)N[C@@H](C)C(=O)OC(C)(C)C)cc1	6.3µM*	15%	1%	0%	6%	?
CCCCCC(=O)Nc1ccc2ccccc2c1	-6%	8%	-6%	-1%	2%	18%
COc1ccccc1NC(=O)C1=C(C)Nc2ncnn2C1c1cccn1C (stereo not drawn)	.	.	0%	0%	?	.
Cc1ccc2c(c1)c(C1=NC(=S)NC1=O)c(O)n2C	4%	40µM*	.	-1%	1%	-4%
COc1ccc(-c2cc(C(=O)N/N=C/c3ccc4c(c3)OCO4)c3ccccc3n2)c(OC)c1	-17%	9%	-22%	-2%	2%	-2%
O=C(O)CCc1ccc(-c2ccccc2)n1CC(=O)O	-4%	-16%	32µM*	-1%	-1%	2%
CCc1ccc(-n2c(Cc3ccccc3)n[nH]c2=S)cc1	2µM*	-4%	-6%	0%	0%	?
Cc1ccc(O)c(NC(=S)NC(=O)/C=C/c2ccco2)c1	7.9µM*	-9%	.	1%	11%	?
Cc1cc(C(=O)NN)c2cc(Br)ccc2n1	2%	15%	0%	20%	9%	-10%
CCC(=C(c1ccc(OC)cc1)c1ccc(OC)cc1)c1cn(CC(O)CN2CCN(C)CC2)c2ccccc12 (stereo not drawn)	?	50µM*	-2%	-1%	-6%	?
O=C(NC(=S)Nc1cccnc1Cl)c1ccco1	?	-29%	-4%	0%	0%	-7%
C=CCc1c(C)nc(-c2ccccc2)nc1N/N=C(\C)c1ccccc1	?	45µM*	-1%	-3%	0%	?
CCc1ccc2nc(N(CCCN(C)C)C(=O)c3ccc(S(=O)(=O)N4CCCc5ccccc54)cc3)sc2c1	?	35µM*	-4%	.	-2%	?
Cc1cccc(C)c1NC(=S)N/N=C/c1ccc(C(=O)O)cc1	-29%	15%	.	-1%	0%	-1%
Cc1cccc(C(=O)NCC(=O)N2CCN(c3ccccn3)CC2)c1	.	.	28µM*	.	0%	.
O=S(=O)(O)c1cccc2c(N=Nc3ccc(O)c4ncccc34)cccc12	?	-7%	-2%	.	2%	-16%
